# Key:
# Test in all cases: DAPPL (digital affinity profiling via proximity ligation, sequencing); 10 mM Tris-HCl pH 7.5, 50 mM NaCl, 1 mM DTT, 4% glycerol, room temperature, 30 min; GST-TFs on glutathione beads, 16-mer random dsDNA library, 0.1% formaldehyde crosslink after washing; high values mean tight binding
# [1] = target: T1, FLI1 (Homo sapiens, UniProt Q01543 1-452); settings: protein: recombinant; tags: N-terminal GST; dsDNA, one strand shown
# T1 sequence: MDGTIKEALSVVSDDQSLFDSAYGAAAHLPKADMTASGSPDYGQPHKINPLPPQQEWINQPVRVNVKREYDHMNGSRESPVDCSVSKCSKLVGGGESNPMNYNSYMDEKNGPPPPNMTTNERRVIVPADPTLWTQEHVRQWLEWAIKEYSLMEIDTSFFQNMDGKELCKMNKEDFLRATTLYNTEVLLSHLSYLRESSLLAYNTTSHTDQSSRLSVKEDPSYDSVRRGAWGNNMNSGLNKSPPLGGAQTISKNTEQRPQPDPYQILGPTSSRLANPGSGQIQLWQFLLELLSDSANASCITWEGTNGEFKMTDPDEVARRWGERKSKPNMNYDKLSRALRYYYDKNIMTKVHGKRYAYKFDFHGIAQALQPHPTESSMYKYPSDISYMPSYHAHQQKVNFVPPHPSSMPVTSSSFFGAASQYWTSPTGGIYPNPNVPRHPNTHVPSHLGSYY
# Summary of the method: (§1)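 Binding signal is defined as a hexamer's read frequency for one factor over its frequency for the tag-only sample. To obtain reads, GST-fused human transcription factors were expressed in yeast, captured on glutathione beads, barcoded with DNA and pooled with that sample. Pools met 200 nmole of a 16-mer random double-stranded DNA library in Tris/NaCl/DTT/glycerol buffer for 30 min at room temperature before washing, 0.1% formaldehyde crosslinking, proximity ligation (BsaI/T4 ligase, 1 h, 37 °C), PCR and Illumina NextSeq500 sequencing.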
# [2] = target: T2, ELK1 (Homo sapiens, UniProt P19419 1-428); settings: protein: recombinant; tags: N-terminal GST; dsDNA, one strand shown
# T2 sequence: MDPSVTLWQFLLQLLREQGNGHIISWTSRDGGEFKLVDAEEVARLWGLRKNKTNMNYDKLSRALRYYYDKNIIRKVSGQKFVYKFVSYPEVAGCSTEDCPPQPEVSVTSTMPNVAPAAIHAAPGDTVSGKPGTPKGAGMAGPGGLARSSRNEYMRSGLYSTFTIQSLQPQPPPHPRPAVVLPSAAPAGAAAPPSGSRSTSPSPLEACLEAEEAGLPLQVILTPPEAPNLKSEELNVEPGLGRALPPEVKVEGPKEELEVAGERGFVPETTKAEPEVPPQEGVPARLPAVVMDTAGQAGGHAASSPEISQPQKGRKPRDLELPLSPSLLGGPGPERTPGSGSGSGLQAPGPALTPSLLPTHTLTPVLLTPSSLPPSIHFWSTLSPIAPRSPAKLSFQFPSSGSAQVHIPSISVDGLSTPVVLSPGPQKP
# Summary of the method: as §1
# [3] = target: T3, GABPA (Homo sapiens, UniProt Q06546 1-454); settings: protein: recombinant; tags: N-terminal GST; dsDNA, one strand shown
# T3 sequence: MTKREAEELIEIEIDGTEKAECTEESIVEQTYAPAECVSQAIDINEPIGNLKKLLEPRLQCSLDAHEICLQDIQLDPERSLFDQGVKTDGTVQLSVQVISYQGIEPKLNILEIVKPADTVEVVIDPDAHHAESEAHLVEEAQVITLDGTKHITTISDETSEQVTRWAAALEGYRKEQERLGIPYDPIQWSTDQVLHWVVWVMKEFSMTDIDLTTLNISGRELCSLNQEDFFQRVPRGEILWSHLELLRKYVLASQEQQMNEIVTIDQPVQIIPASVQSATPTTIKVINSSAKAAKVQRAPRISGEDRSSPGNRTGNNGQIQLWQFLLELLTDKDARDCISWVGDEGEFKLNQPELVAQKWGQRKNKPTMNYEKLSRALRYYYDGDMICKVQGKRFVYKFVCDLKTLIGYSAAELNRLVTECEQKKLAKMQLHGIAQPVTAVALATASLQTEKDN
# Summary of the method: as §1
# [4] = target: T4, ERG (Homo sapiens, UniProt P11308 1-479); settings: protein: recombinant; tags: N-terminal GST; dsDNA, one strand shown
# T4 sequence: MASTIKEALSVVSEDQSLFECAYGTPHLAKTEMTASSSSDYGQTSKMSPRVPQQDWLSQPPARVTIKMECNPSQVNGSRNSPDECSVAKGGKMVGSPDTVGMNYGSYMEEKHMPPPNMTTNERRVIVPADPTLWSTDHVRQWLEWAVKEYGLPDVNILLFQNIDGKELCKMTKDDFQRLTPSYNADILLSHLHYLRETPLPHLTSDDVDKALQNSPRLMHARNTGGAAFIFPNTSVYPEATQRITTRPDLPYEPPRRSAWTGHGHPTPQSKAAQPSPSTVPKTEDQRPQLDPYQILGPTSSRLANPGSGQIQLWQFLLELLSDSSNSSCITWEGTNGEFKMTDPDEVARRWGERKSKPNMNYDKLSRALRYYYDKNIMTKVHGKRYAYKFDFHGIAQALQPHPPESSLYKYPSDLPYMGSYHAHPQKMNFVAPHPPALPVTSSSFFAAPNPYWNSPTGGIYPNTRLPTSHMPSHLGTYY
# Summary of the method: as §1
# [5] = target: ELF1 (Homo sapiens, UniProt P32519 1-619); settings: protein: recombinant; tags: N-terminal GST; dsDNA, one strand shown
# Summary of the method: as §1
# [6] = target: T5, EHF (Homo sapiens, UniProt Q9NZC4 1-300); settings: protein: recombinant; tags: N-terminal GST; dsDNA, one strand shown
# T5 sequence: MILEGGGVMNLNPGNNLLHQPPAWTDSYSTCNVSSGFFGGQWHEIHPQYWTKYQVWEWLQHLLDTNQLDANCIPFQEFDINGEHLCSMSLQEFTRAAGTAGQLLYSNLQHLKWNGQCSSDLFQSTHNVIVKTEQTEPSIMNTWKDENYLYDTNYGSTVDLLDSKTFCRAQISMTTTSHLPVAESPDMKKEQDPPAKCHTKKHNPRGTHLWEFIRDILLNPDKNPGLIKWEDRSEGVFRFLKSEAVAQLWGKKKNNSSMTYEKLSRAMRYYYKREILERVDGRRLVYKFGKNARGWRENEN
# Summary of the method: as §1
# [7] = target: SPI1 (Homo sapiens, UniProt P17947 1-270); settings: protein: recombinant; tags: N-terminal GST; dsDNA, one strand shown
# Summary of the method: as §1
# [8] = target: SPIB (Homo sapiens, UniProt Q01892 1-262); settings: protein: recombinant; tags: N-terminal GST; dsDNA, one strand shown
# Summary of the method: as §1
# [9] = target: T6, ELK3 (Homo sapiens, UniProt P41970 1-407); settings: protein: recombinant; tags: N-terminal GST; dsDNA, one strand shown
# T6 sequence: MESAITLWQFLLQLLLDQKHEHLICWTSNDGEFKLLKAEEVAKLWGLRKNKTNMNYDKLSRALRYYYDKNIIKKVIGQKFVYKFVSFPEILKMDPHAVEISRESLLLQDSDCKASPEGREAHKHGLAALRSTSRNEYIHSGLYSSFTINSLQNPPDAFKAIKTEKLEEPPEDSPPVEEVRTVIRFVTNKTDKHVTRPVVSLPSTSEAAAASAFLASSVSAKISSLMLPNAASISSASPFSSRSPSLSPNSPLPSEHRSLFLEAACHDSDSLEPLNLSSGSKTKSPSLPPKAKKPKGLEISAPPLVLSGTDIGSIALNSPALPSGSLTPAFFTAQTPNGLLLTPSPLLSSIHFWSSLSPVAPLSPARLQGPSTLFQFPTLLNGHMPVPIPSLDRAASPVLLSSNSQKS
# Summary of the method: as §1
# [10] = target: T7, FEV (Homo sapiens, UniProt Q99581 1-238); settings: protein: recombinant; tags: N-terminal GST; dsDNA, one strand shown
# T7 sequence: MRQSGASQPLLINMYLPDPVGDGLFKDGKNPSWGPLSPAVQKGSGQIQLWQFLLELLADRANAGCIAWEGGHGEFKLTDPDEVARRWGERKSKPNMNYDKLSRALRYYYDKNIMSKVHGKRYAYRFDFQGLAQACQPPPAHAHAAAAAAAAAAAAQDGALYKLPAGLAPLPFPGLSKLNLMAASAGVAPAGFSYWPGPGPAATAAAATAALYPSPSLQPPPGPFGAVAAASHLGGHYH
# Summary of the method: as §1
# [11] = target: ETV5 (Homo sapiens, UniProt P41161 1-510); settings: protein: recombinant; tags: N-terminal GST; dsDNA, one strand shown
# Summary of the method: as §1
# [12] = target: HSF1 (Homo sapiens, UniProt Q00613 1-529); settings: protein: recombinant; tags: N-terminal GST; chain copies: 3; dsDNA, one strand shown
# Summary of the method: as §1
# [13] = target: T8, SPIC (Homo sapiens, UniProt Q8N5J4 1-248); settings: protein: recombinant; tags: N-terminal GST; dsDNA, one strand shown
# T8 sequence: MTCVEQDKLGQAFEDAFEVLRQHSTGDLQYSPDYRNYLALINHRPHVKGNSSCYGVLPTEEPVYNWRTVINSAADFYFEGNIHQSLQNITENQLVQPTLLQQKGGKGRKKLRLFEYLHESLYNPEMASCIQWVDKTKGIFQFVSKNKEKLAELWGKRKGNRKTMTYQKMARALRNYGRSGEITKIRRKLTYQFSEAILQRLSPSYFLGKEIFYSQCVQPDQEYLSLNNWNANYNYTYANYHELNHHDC
# Summary of the method: as §1
# [14] = target: ELF4 (Homo sapiens, UniProt Q99607 1-663); settings: protein: recombinant; tags: N-terminal GST; dsDNA, one strand shown
# Summary of the method: as §1
# [15] = target: T9, ELK4 (Homo sapiens, UniProt P28324-2 1-405); settings: protein: recombinant; tags: N-terminal GST; dsDNA, one strand shown
# T9 sequence: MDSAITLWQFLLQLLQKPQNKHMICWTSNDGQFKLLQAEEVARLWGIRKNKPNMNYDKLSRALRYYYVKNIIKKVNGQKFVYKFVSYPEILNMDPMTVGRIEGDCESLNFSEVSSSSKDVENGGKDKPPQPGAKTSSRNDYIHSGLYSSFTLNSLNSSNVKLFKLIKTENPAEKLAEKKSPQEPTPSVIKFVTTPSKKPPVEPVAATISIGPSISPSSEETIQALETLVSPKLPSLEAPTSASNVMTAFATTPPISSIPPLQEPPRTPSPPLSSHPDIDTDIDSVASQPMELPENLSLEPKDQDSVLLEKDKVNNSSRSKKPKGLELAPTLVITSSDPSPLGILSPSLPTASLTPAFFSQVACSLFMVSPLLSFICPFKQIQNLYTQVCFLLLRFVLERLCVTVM
# Summary of the method: as §1
# [16] = target: T10, ETV2 (Homo sapiens, UniProt O00321 1-342); settings: protein: recombinant; tags: N-terminal GST; dsDNA, one strand shown
# T10 sequence: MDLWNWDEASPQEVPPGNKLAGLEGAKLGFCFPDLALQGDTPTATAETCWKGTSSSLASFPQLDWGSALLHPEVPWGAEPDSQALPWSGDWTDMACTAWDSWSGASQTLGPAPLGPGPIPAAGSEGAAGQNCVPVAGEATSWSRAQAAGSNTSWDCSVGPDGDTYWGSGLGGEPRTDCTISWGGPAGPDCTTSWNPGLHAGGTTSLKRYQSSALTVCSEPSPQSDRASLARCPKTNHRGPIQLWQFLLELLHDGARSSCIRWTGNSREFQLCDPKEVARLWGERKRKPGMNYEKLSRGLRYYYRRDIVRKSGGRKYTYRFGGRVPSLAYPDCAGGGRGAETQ
# Summary of the method: as §1
# [17] = target: CRX (Homo sapiens, UniProt O43186 1-299); settings: protein: recombinant; tags: N-terminal GST; dsDNA, one strand shown
# Summary of the method: as §1
# [18] = target: ETV1 (Homo sapiens, UniProt P50549 1-477); settings: protein: recombinant; tags: N-terminal GST; dsDNA, one strand shown
# Summary of the method: as §1
# HSF1, sequence (Q00613 whole entry): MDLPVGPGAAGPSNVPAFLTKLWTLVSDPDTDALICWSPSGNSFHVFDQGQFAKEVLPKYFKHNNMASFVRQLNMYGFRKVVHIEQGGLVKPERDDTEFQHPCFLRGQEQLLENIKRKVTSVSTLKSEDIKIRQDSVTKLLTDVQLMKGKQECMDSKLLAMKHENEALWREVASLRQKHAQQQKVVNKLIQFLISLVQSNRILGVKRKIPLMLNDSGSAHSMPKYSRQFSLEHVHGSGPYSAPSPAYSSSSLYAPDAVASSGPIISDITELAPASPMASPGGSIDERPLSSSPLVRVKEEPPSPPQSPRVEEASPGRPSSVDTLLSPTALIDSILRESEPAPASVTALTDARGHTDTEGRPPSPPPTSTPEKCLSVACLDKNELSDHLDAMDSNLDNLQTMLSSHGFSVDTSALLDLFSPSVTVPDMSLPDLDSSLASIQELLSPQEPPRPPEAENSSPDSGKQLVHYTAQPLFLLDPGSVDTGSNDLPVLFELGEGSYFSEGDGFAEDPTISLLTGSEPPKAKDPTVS
# SPIB, sequence (Q01892 whole entry): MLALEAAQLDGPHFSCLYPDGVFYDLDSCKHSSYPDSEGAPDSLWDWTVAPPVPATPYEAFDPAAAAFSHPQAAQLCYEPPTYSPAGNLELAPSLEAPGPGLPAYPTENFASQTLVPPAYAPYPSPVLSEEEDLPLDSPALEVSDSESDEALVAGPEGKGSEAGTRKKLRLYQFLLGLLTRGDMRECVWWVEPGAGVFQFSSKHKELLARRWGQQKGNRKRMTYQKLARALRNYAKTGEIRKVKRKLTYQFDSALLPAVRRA
# ETV1, sequence (P50549 whole entry): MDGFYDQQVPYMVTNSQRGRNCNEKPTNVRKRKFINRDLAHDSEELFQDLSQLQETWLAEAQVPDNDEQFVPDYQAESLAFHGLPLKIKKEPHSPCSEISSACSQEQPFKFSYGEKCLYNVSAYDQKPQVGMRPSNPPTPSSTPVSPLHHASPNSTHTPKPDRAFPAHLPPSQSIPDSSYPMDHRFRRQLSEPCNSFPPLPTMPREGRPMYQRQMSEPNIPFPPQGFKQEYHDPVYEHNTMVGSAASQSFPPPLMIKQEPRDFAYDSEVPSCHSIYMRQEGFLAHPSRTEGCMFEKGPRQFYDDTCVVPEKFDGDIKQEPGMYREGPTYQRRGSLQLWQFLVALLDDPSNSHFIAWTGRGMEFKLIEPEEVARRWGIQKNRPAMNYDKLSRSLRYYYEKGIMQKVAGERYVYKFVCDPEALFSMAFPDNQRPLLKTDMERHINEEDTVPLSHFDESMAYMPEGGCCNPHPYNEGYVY
# ELF4, sequence (Q99607 whole entry): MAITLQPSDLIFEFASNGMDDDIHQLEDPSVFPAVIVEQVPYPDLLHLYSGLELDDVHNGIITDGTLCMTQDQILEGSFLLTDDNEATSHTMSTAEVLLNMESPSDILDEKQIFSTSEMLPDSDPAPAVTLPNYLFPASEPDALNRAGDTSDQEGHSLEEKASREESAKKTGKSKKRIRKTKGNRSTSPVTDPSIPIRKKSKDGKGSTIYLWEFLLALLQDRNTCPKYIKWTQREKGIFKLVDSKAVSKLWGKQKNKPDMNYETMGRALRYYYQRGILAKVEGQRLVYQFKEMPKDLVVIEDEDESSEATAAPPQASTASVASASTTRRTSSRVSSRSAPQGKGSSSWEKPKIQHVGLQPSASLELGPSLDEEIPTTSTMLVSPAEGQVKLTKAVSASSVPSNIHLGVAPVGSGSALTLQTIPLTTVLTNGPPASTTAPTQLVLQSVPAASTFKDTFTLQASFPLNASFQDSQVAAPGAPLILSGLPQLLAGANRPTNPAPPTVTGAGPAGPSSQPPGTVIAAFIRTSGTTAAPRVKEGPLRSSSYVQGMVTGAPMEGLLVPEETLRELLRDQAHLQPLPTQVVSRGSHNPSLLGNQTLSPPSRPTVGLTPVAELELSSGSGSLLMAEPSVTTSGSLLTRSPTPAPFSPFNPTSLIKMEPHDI
# ELF1, sequence (P32519 whole entry): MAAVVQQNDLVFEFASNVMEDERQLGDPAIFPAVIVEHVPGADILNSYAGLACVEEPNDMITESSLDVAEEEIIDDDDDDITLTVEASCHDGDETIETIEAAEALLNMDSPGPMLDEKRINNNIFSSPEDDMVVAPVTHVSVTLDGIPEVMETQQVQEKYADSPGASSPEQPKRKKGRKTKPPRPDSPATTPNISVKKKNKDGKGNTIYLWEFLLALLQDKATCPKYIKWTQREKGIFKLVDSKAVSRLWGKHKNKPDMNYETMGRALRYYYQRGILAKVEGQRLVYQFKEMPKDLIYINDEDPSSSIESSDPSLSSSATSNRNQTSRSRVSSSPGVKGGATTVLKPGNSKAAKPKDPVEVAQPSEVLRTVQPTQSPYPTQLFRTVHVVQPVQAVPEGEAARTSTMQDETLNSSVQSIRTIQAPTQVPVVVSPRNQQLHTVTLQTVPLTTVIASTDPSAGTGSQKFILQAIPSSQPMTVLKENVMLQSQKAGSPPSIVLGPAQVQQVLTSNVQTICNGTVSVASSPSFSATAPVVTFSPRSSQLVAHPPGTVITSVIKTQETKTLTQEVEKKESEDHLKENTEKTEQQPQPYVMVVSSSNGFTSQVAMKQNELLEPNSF
# CRX, sequence (O43186 whole entry): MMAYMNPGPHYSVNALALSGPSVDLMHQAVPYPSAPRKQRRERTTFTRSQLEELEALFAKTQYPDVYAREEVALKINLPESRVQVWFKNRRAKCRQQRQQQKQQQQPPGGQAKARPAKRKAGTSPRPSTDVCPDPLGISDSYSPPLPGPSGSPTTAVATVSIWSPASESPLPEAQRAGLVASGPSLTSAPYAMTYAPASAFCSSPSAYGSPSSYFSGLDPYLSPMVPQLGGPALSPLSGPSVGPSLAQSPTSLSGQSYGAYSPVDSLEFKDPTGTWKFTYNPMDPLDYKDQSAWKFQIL
# ETV5, sequence (P41161 whole entry): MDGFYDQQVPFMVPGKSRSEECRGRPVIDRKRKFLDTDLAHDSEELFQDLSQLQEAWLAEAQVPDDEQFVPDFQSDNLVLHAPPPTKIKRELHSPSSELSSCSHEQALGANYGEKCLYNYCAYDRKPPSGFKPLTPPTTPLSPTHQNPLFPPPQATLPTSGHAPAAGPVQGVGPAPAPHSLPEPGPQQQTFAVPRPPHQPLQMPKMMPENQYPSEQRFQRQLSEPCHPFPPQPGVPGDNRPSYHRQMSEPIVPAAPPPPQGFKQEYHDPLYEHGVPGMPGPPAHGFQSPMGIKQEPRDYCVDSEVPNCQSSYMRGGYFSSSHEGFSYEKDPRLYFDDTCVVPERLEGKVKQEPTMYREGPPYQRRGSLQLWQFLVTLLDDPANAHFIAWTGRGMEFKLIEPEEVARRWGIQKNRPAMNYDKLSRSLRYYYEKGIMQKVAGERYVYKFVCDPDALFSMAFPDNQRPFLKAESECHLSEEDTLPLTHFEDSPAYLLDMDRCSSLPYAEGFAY
sequence,measurement,setting,value
CTCCAT,binding signal,[1],"1.34 fold enrichment (6-mer frequency, TF over GST control)"
same,binding signal,[2],"1.38 fold enrichment (6-mer frequency, TF over GST control)"
same,binding signal,[3],"1.31 fold enrichment (6-mer frequency, TF over GST control)"
same,binding signal,[4],"1.34 fold enrichment (6-mer frequency, TF over GST control)"
same,binding signal,[5],"1.34 fold enrichment (6-mer frequency, TF over GST control)"
same,binding signal,[6],"1.37 fold enrichment (6-mer frequency, TF over GST control)"
same,binding signal,[7],"1.32 fold enrichment (6-mer frequency, TF over GST control)"
same,binding signal,[8],"1.25 fold enrichment (6-mer frequency, TF over GST control)"
same,binding signal,[9],"1.36 fold enrichment (6-mer frequency, TF over GST control)"
same,binding signal,[10],"1.36 fold enrichment (6-mer frequency, TF over GST control)"
same,binding signal,[11],"1.43 fold enrichment (6-mer frequency, TF over GST control)"
same,binding signal,[12],"1.21 fold enrichment (6-mer frequency, TF over GST control)"
same,binding signal,[13],"1.12 fold enrichment (6-mer frequency, TF over GST control)"
same,binding signal,[14],"1.28 fold enrichment (6-mer frequency, TF over GST control)"
same,binding signal,[15],"1.4 fold enrichment (6-mer frequency, TF over GST control)"
same,binding signal,[16],"1.46 fold enrichment (6-mer frequency, TF over GST control)"
same,binding signal,[17],"1.19 fold enrichment (6-mer frequency, TF over GST control)"
same,binding signal,[18],"1.3 fold enrichment (6-mer frequency, TF over GST control)"

# Reference: paper PMC7862700, “An all-to-all approach to the identification of sequence-specific readers for epigenetic DNA modifications on cytosine”
